From PubChem
GPR7 antagonist: blocks human GPR7 receptor signaling | AID 1861 | P48145 | GPR7-expressing cells, fluorescence antagonist assay | inhibition, % at 4.4 µM | hit rate 1.1% among 290,000; in the data active = inhibition above about 16%, passing the limit was not always enough;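 note: cells stimulated with the agonist NPW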
VLA-4 inh: inhibition in a human VLA-4 binding assay. hit rate 0.2% among 330,000. inhibition, % (about 7 µM as worked out from the volumes in the protocol). AID 2557. VLA-4 expressing cells, ligand binding flow cytometry; in the data active = inhibition above about 50%
GASC-1 inh: inhibitors of human GASC-1 (JMJD2C) demethylase; hit rate 0.069% among 330,000; inhibition, % at 2.35 µM; Q9H3R0; GST-JMJD2C(1-420) H3K9me3 demethylation, DELFIA europium;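 active = more than half of a compound's replicate wells show inhibition beyond 50%, single wells judged on their own value; inconclusive = some, but no more than half, of replicates pass 50% inhibition; inactive = no replicate passes 50% inhibition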;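 note: signal counts dimethyl H3K9 product captured on neutravidin plate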
pCIP destab: compounds decreasing mouse p/CIP protein stability | decrease of EGFP signal, % at 10 µM | AID 1984 | Q05BA5 | hit rate 0.01% among 290,000 | F442A p/CIP-EGFP cells, EGFP fluorescence, 16 h;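 active = EGFP signal decrease of at least 30% at 10 µM or well 3 SD below plate mean, unless failing retest; inactive = the rest, including hits failing retest or dose response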
VLA-4 allo CP: human VLA-4 allosteric modulation in cherry picked compounds. shares compounds with VLA-4 inh. U937 cells, HUTS-21 LIBS mAb binding, flow cytometry; LDV ligand present at threefold Kd. inhibition, % at 6.7 µM. hit rate 2% among 1,300. AID 2813; in the data active = inhibition above about 40%
A number is an active result; n = inactive; u = inconclusive; x = no result given. The list is not random: actives were taken first. Their share in the collection is about 1.2%.

SMILES | GPR7 antagonist | VLA-4 inh | GASC-1 inh | pCIP destab | VLA-4 allo CP
Cc1ccc(-n2c(-c3ccccc3)c[n+]3c2CCC3)cc1 | n | n | n | n | x
O=C(OCC(=O)N1CCN(C(=O)c2ccco2)CC1)c1cc(-c2ccc(Cl)c(Cl)c2Cl)nc2ccccc12 | n | n | n | n | x
COC(=O)[C@]1(Cc2ccccc2)N[C@H](CN(C)S(=O)(=O)c2ccc(C(C)(C)C)cc2)[C@@H]2C(=O)N(Cc3ccccc3)C(=O)[C@@H]21 | x | n | n | x | n
O=C(Oc1ccc(F)cc1C(=O)/C=C/c1cccs1)c1cccc([N+](=O)[O-])c1 | n | 50 | n | n | 41
CSc1cccc(N2C(=O)C3CCCN3C2=S)c1 (stereo not drawn) | n | n | n | n | n
Nc1nc2n(n1)C(c1ccc(F)cc1)CC(c1ccc(F)cc1)N2 (stereo not drawn) | n | n | n | n | x
COc1cccc2cc(C(N)=O)oc12 | n | 51 | n | n | n
O=C(c1cc(-c2ccc(Cl)cc2)n(-c2ccc(Cl)cc2)n1)N1CCOCC1 | n | 92 | n | n | n
Cn1ccc2ccc(C3=CC(=O)C[C@H](c4ccc(F)cc4)C3)cc21 | x | n | n | x | x
NC(=O)NS(=O)(=O)Oc1ccccc1 | n | 50 | n | n | n
CCOc1ccc(NC(=O)Cn2c(=O)oc3ccccc32)cc1 | n | n | n | n | x
Cc1cc(S(=O)(=O)N2CCC(NC(=O)C34CC5CC(CC(C5)C3)C4)CC2)ccc1-n1cnnn1 | n | n | n | n | x
NC(=O)Cn1cc(C(=O)C(=O)N2CCOCC2)c2ccccc21 | n | n | n | n | n
Cc1cccc(N(CC(=O)Nc2c(C)n(C)n(-c3ccccc3)c2=O)S(C)(=O)=O)c1 | n | n | n | n | n
O=C(Nc1nc(-c2nc3ccccc3s2)cs1)c1ccco1 | n | 78.2 | n | n | n
O=C(/C=C/c1ccccc1)C1=C(O)C(=O)N(CCO)C1c1ccccc1[N+](=O)[O-] (stereo not drawn) | n | 51 | n | n | n
CCCCN(C(=O)c1cccc(S(=O)(=O)N2CCCCC2)c1)C1CCS(=O)(=O)C1 (stereo not drawn) | n | n | n | n | x
CC(C)(C)c1ccc(S(=O)(=O)Nc2noc3ccccc23)cc1 | n | n | n | n | x
COc1ccc(NC(=O)CCn2cccc2)c(OC)c1 | n | 58 | n | n | n
Cc1ccc2c(c1)/C(=C/c1ccccc1F)C(=O)N2 | n | n | n | n | n
Cc1cnc(C(=O)OCC(=O)NCc2ccc(Cl)cc2)cn1 | x | n | n | x | x
O=C(NCCc1ccc(Cl)cc1)c1ccc2nc(N3CCOCC3)sc2c1 | n | n | n | n | n
CCOC(=O)N1CCN(CC(O)COC2CC(C)CCC2C(C)C)CC1 (stereo not drawn) | n | n | n | n | x
Cc1c(NC(=O)C2CCCN2S(=O)(=O)c2ccccc2)c(=O)n(-c2ccccc2)n1C (stereo not drawn) | n | n | n | n | n
O=C(CN1CCN(Cc2ccccc2)CC1)N/N=C/C=C/c1ccccc1[N+](=O)[O-] | n | n | n | n | n
SMILES | GPR7 antagonist | VLA-4 inh | GASC-1 inh | pCIP destab | VLA-4 allo CP
Cc1c(O)ccc(NS(=O)(=O)c2ccccc2)c1C | n | n | n | n | n
Nc1ncnc2c1nc(Br)n2[C@@H]1O[C@@H]2COP(=O)(O)O[C@H]2[C@H]1O | x | 53.6 | n | x | n
O=C(O)Cc1ccc(NS(=O)(=O)c2ccccc2Cl)cc1 | n | n | n | n | n
CCSc1nnc2c(n1)OC1(CCCC1)Nc1ccccc1-2 | n | 55 | n | n | n
CC(=O)Nc1ccc(N2C(=O)CC(N3CCSCC3)C2=O)cc1 (stereo not drawn) | n | n | n | n | x
CCc1c(C)c2ccc(OC(C)C(=O)NC(Cc3c[nH]c4ccc(O)cc34)C(=O)O)c(C)c2oc1=O (stereo not drawn) | n | 52 | n | n | n
CN1CCCC(CC2Oc3ccccc3Sc3ccccc32)C1 (stereo not drawn) | n | n | n | n | x
CSc1nc(N)nc2c1ncn2CC(=O)N[C@H](C)c1cccc2ccccc12 | x | 54 | n | x | n
Cc1nc([N+](=O)[O-])c(NCCO)n1Cc1ccccc1 | n | 54 | n | n | n
Cc1c(NC(=O)CCC2CCCCC2)c(=O)n(-c2ccccc2)n1C | n | n | n | n | n
COc1ccccc1NC(=O)N1CCN(c2ccccn2)CC1 | n | 52.3 | n | n | n
CCCCC(C)n1[nH]c(=O)cc1N (stereo not drawn) | n | n | n | n | x
COc1ccc(C)cc1NC(=O)NNC(=O)C(C)Oc1ccc([N+](=O)[O-])cc1 (stereo not drawn) | n | n | n | n | x
CCOc1ccc(NC(=O)CN(c2cc(C)cc(C)c2)S(=O)(=O)c2c(C)noc2C)cc1 | n | 53 | n | n | n
